The record followed here is ChEMBL document CHEMBL4888484, “Replenishing the malaria drug discovery pipeline: Screening and hit evaluation of the MMV Hit Generation Library 1 (HGL1) against asexual blood stage Plasmodium falciparum ,using a nano luciferase reporter read-out” (2022).

By % Inhibition is commonly meant the change of the read-out against control, counted positive when it falls.

Molecules are shown by their SMILES. Hit rate of the full screen: of about 150,000 compounds, about 540 (0.36%) showed an effect of 50% or more. The sample holds strong results, similar compounds and a random draw of the others, so the mix is not that of the screen.

The assay relates to Plasmodium falciparum. The assay can be described thus: Primary screen in NF54 nanoGlo assay, in single point, at 2uM, 72h; a lower Z score goes with more inhibition. The following applies: timepoint 72 hour. Type of assay: functional, Erythrocyte.
In the case of `FC(F)Oc1ccc(-c2c[n+](-c3cccc(C(F)(F)F)c3)c3n2CCCCC3)cc1`, the “% Inhibition” value is recorded as 39% and the Z score amounted to -3.9.
`C[C@@H](C(=O)OCc1cccc2cccnc12)N1CCOCC1`: the “% Inhibition” value is on record as -4% and the Z score is recorded as 0.63.
The corresponding values for `COc1ccc(-c2cc(C(F)(F)F)nc(-n3nc(-c4cccc(C)c4)c(C)c3-c3cccc(C)c3)n2)cc1` are -7% and 1.42.
The corresponding values for `COc1ccc(C(=O)NCCCc2nnc3ccccn23)o1` are -9% and 1.7.
In the case of `CCOc1ccc2ccccc2c1C(=O)Nc1cc(C)nn1-c1nc2c(c(=O)[nH]1)CCC2`, the “% Inhibition” value was determined as 92% and the Z score is listed as -17.
The matching figures for `CCOC(=O)N1CCC(NC(=O)c2coc(NC(=O)Cc3c(C)noc3C)n2)CC1`: 18% and -2.53.
With `Cc1ccc(N2C(=O)C3C4C=CC(C4=C4CCCCC4)C3C2=O)cc1Cl` (centres undefined), the “% Inhibition” value was -11% and the Z score is 1.34.
Regarding `O=C(Cc1ccc(N(Cc2cccc(F)c2)C(=O)c2cccc(F)c2)cc1)NCCN1CCCC1`, the “% Inhibition” value is 3% and the Z score was found to be -0.41.
The matching figures for `COC(=O)c1cn(Cc2cccnc2)cc2c(O)nnc1-2`: 0% and -0.02.
The matching figures for `N[C@@H](c1ccc2c(c1)CCO2)c1cc(Cl)ccc1Cl`: 0% and -0.02.
The matching figures for `CC(C)(C)OC(=O)NCc1cccnc1NC(=O)Cc1ccoc1`: 10% and -1.94.
Consider `Cc1n[nH]c2c1CN(Cc1[nH]cc(C)c(=O)c1C)CC2`, for which the “% Inhibition” value was -8% and the Z score was 1.
The corresponding values for `Cc1nccn1CCNC(=O)c1cc2cccc(Cl)c2n1C` are -16% and 1.43.
The matching figures for `CC(C)(C)OC(=O)N1CC(OC(=O)CC2(CS(C)(=O)=O)CC2)C1`: -13% and 1.78.
The matching figures for `N#Cc1nccnc1N[C@H]1CCCN(CC(F)(F)F)C1`: -11% and 1.83.
Take `NC(=O)[C@@H]1CN(Cc2ncc(C(F)(F)F)s2)CCO1`: the “% Inhibition” value is reported as -12% and the Z score is 1.56.
The corresponding values for `CCn1c(CN2CCCC2)nc2cc(S(=O)(=O)N3CCCCC3)ccc21` are -46% and 5.44.
The matching figures for `O=C(NCCc1nc2ccccc2[nH]1)C(F)(F)c1ccc(F)cc1`: 4% and -0.36.
The matching figures for `c1cc(N2CC[C@]3(CCOC3)C2)c2sccc2n1`: -10% and 1.52.
On to `COc1ccc(OC)c([C@H]2N(Cc3ccc(F)cc3)CCCN2Cc2ccccc2Cl)c1`, for which the “% Inhibition” value is on record as -3% and the Z score is listed as 0.37.
Consider `CC(C)(C)OC(=O)N1CC2CC1CCC2=O` (centres undefined), for which the “% Inhibition” value came to -3% and the Z score is 0.51.
The matching figures for `Cc1c(F)cccc1NC(=O)N1CCN(C2=CC3=N[C@@H](C)CN3C=N2)CC1`: 57% and -7.99.
The matching figures for `NC(=O)Cc1nc(CC(F)(F)F)n(C2CCCCC2)n1`: 0% and 0.02.
The matching figures for `COc1ccc(NC(=O)CN2C(=O)[C@H]3CCCC3=Nc3ccccc32)cc1`: 1% and -0.17.
Consider `CC[n+]1ccc(-c2ncc(-c3ccc(C(C)(C)C)cc3)o2)cc1`, for which the “% Inhibition” value is reported as 66% and the Z score is reported as -12.84.
For the compound `O=C(NC1CCC(N2C(=O)CCC2=O)CC1)C1CC1C1CCCCC1` (centres undefined), the “% Inhibition” value is listed as -7% and the Z score is 0.72.
For `Oc1ccccc1CNc1cccc2cccnc12`, the “% Inhibition” value is 96% and the Z score is given as -8.95.
The corresponding values for `CC(C)(C)OC(=O)NC1CC(NCC(O)c2ccco2)C12CCC2` (centres undefined) are 0% and 0.02.
Regarding `C[C@@H](NCc1ccc2c(c1)COC(C)(C)O2)c1cccc(O)c1`, the “% Inhibition” value is on record as -21% and the Z score amounted to 2.42.
The corresponding values for `CN(CCO)C[C@@H]1CN(C(=O)C2(c3ccccc3)CCCC2)C[C@@H]1CO` are -27% and 2.7.
The matching figures for `CCC1([C@@](O)(C#CCN(Cc2ccccc2)C(C)(C)C)c2ccccc2)CCCC1`: 33% and -3.73.
Turning to `CC[C@H](C)[C@@H](CN(C)C)NC(=O)CCc1ccncc1`, the “% Inhibition” value is recorded as 20% and the Z score is given as -2.58.
The corresponding values for `CC(=O)C(=CNc1ncc(C(F)(F)F)cc1Cl)C(C)=O` are -6% and 1.17.
Turning to `CN(C)C(=NCCC1CCCC1)N(C)C`, the “% Inhibition” value is reported as -7% and the Z score was found to be 0.94.
In the case of `NC1CC(c2cc(NCc3cccnc3)nc(C3CC3)n2)C1` (centres undefined), the “% Inhibition” value was 15% and the Z score came out at -2.04.
The corresponding values for `C[C@@H](CNc1cnc2ccccc2n1)N1CCOCC1` are 20% and -2.58.
The matching figures for `Cn1c(Cc2n[n+]3c(-c4ccccc4)cc(-c4ccccc4)nc3n2C)n[n+]2c(-c3ccccc3)cc(-c3ccccc3)nc12`: 95% and -10.43.
In the case of `CCN1CCN(c2c(CN(C(=O)Nc3cccc(F)c3)C(C)C)c(C)nn2-c2cccc(F)c2)CC1`, the “% Inhibition” value is given as 3% and the Z score stood at -0.41.
The corresponding values for `CNc1nc(N2C[C@H]3CC[C@@H](C2)N(C)C3=O)nc2c1CCC2` are 6% and -0.76.
The matching figures for `COc1ccc(C(=O)C[n+]2cc(-c3ccc(OC)cc3)n3c2CCCC3)cc1`: 65% and -8.89.
The corresponding values for `Cc1ccc(C2=C[C@@H](c3ccc(C)cc3)n3nc(NC(=O)c4cccc(Cl)c4)nc3N2)cc1` are 16% and -2.03.
For the compound `CCCN1C(=O)c2ccccc2N2C(=O)CC[C@@]12C(=O)Nc1ccccc1`, the “% Inhibition” value was 88% and the Z score is -14.36.
The matching figures for `N#C[C@@]1(c2ccccc2OCc2ccccc2)CCC(=O)N1Cc1ccccc1`: -10% and 1.37.
The matching figures for `Cc1ccc(-c2nccn3cc(C(=O)N4CCCCC4)nc23)cc1`: -2% and 0.32.
The corresponding values for `Cc1ccc(S(=O)(=O)c2cn(Cc3ccccc3)c3cc(N4CCCCC4)c(F)cc3c2=O)cc1` are -24% and 2.28.
On to `O=C(NC1CC1c1ccc(F)cc1)N1CCN(c2ccccc2O)CC1` (centres undefined), for which the “% Inhibition” value is reported as -7% and the Z score is given as 1.5.
`Cc1cccc(CN(CC2CCN(C3Cc4ccccc4C3)CC2)C[C@H]2CCCO2)n1`: the “% Inhibition” value is -1% and the Z score turned out to be 0.18.
For the compound `Cc1nn2c(-c3ccc(-c4ccccc4)cc3)ccnc2c1Cl`, the “% Inhibition” value is -12% and the Z score came to 1.64.
The matching figures for `Cc1ccnc(Nc2ccc(N3CCNCC3)nn2)c1`: 56% and -6.55.
For the compound `CNc1nc(NCCc2ccccc2)nc2ccccc12`, the “% Inhibition” value worked out at 83% and the Z score is reported as -8.48.
The matching figures for `COc1cc2c(cc1OC)CN(C(=O)c1ccc(N3CCOCC3)nc1)CC2`: 2% and -0.32.
The matching figures for `CCOc1cccc(CN2CCC(C)(c3noc(C4CCOCC4)n3)CC2)c1`: -13% and 1.51.
